Bioassay records as filed in PubChem BioAssay.
The list is not random: actives were taken first. Their share in the collection is about 18%.
TDP1 inh: TDP1 (human) enzyme inhibition | Potency, µM (highest dose often 130 µM), without a hit: top-dose activity change, negative = inhibition, usual class: inhibitors | AID 485290 | recombinant TDP1, AlphaScreen DNA substrate cleavage | Q9NUW8 | 350,000 tested, 0.28% active; note: potency is the fitted concentration of half-maximal effect; % is set by controls: 0 for no effect and ±100 for the full control effect; nearly all actives have a fitted effect of over 40% in size
Target sequence (Q9NUW8 whole entry, looked up): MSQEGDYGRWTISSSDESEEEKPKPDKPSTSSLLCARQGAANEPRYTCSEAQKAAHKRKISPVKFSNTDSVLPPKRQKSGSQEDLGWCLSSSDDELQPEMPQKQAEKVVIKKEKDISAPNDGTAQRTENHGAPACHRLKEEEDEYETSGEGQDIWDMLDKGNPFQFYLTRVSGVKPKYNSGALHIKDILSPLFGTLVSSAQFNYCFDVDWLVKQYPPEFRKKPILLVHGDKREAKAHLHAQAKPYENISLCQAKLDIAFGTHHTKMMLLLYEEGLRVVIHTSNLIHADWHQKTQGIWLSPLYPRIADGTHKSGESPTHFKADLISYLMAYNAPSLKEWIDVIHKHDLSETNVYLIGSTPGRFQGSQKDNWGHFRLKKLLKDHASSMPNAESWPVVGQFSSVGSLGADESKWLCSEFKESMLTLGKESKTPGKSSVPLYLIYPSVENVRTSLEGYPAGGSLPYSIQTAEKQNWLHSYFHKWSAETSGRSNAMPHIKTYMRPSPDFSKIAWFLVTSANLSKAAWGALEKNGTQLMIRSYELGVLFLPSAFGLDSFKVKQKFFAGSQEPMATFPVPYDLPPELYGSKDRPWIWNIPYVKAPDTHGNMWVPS
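Enzyme-compound mixtures sat 15 min at room temperature, followed by a 5 min reaction with 15 nM final substrate and 10 min with AlphaScreen beads. Recombinant human Tdp1 was used at 1 nM final.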
TGFb SMAD3 inh: TGF-b pathway inhibition | HepG2 CAGA-GFP TGF-b/SMAD3 reporter, GFP fluorescence, 18 h; TGF-beta stimulated, 500 pg/mL final | Potency, µM (doses to about 46.1 µM), for inactives: at the top dose activity, negative = inhibition, most hits filed as inhibitors | 410,000 tested, 1.2% active | AID 588855; note: potency is the fitted concentration of half-maximal effect; % is set by controls: 0 for no effect and ±100 for the full control effect; nearly all actives have a fitted effect of over 65% in size
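Inhibition was scored as loss of TGF-beta-induced (500 pg/mL final, 18 hours, 37 degrees C) GFP in HEPG2 cells carrying a CAGA-GFP reporter, in DMEM with 1% FBS. Well GFP was summed per cell; Activity was normalised to unstimulated and stimulated DMSO wells, then concentration-response fitting.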
TDP1 cell CPT: growth inhibition of DT40 Tdp1-/-;hTDP1 cells with camptothecin (screen for TDP1 inhibitors); 420,000 tested, 12% active; chicken DT40 Tdp1-/-;hTDP1 cells + 20 nM CPT, ATP luminescence, 48 h; Potency, µM (top dose mostly 46.2 µM), without a hit: top-dose activity change, negative = growth inhibition, most hits filed as inhibitors; note: potency is the fitted concentration of half-maximal effect; % is set by controls: 0 for no effect and ±100 for the full control effect; nearly all actives have a fitted effect of over 55% in size
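Chicken DT40 Tdp1-/- cells stably complemented with human TDP1 were seeded at 400 cells/well in medium containing 20 nM camptothecin, exposed to pin-transferred compounds, and grown at 37 °C for at least 48 hr. Viability was read as ATP luminescence.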
IL-1B inflam inh: blocks inflammasome-driven IL-1 beta release. activity change, % at 57.5 µM. 360,000 tested, 4.7% active. AID 743279. THP-1 LPS/ATP IL-1B secretion, AlphaLISA, 16 h; hits give low values; in the data active = activity change below about -50%; inconclusive = mostly about -30% to -49%; note: % is set by controls: 0 for no effect and ±100 for the full control effect
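Secreted IL-1B measured by AlphaLISA bead assay after 16 h compound exposure of THP-1 cells; compounds (final up to 57.5 uM) added 1 h before LPS (250 ng/mL) and ATP (1.25 mM) stimulation; lower signal means less secretion.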
HepG2 tox: kills HepG2 cells in TGF-b inhibitor counter-screen; Potency, µM (series often up to 46.1 µM), for the others: top-dose activity change, negative = cytotoxicity, usual class: cytotoxic; HepG2 CAGA-GFP viability, ATP luminescence, 18 h; 410,000 tested, 0.76% active; note: potency is the fitted concentration of half-maximal effect
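CellTiter-Glo luminescence gave cytotoxicity after 18 hours at 37 degrees C. The cells were HepG2 CAGA-GFP in 1% FBS DMEM, stimulated with 500 pg/mL TGF-beta after compound addition. %Activity was normalised to no-cell wells (complete cell-killing) and DMSO (no toxicity), and curves were fitted and classified.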
DT40 TDP1 no CPT: qHTS for Inhibitors of human tyrosyl-DNA phosphodiesterase 1 (TDP1): qHTS in cells in absence of CPT. DT40 Tdp1-/- hTDP1 cells, no CPT, ATP luminescence, 48 h. Potency, µM (highest dose often 46.2 µM), for inactives: top-dose activity change, negative = growth inhibition, hits mostly inhibitors. 420,000 tested, 15% active; note: potency is the fitted concentration of half-maximal effect; % is set by controls: 0 for no effect and ±100 for the full control effect; nearly all actives have a fitted effect of over 55% in size
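Camptothecin absent (DMSO only). Human TDP1-complemented DT40 knockout cells, 400 cells/well, 37 °C for minimum 48 hr; ATP measured via CellTiter-Glo, 30 min dark incubation, luminescence.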
Starred values were filed as active, the others as inactive; i = inactive; u = inconclusive; x = no result given; [ ] = another dose, or the depositor's remark. Unless noted, calls come from the whole dose curve; as a rule, active = well fitted curve in the direction sought with a large enough effect; inconclusive = small, poorly fitted or top-dose-only effect, or another doubt; inactive = no such curve, though single readings can be large; an effect the other way counts as inactive or inconclusive.

SMILES | TDP1 inh | TGFb SMAD3 inh | TDP1 cell CPT | IL-1B inflam inh | HepG2 tox | DT40 TDP1 no CPT
O=C1COc2ccc(-c3cc(-c4ccccc4)c4c(n3)-c3ccccc3OC4)cc2N1 | 8% | -2% | 13µM* | x | -18% | 9.2µM*
COc1ccc(CNC(=O)C2CCN(S(=O)(=O)c3ccccc3)CC2)cc1 | 2% | -3% | -1% | -4 | -23% | -2%
NCCOc1ccc(C23CC4CC(CC(C4)C2)C3)cc1 | 3% | u | 3.7µM* | -81* | -118% | 3.7µM*
Cc1ccc(S(=O)(=O)n2cc(-c3ccccc3)c(N)n2)cc1 | 1% | -21% | u | -5 | 10% | -15%
O=C(C1CC1)N1CCc2cc(Br)cc(S(=O)(=O)N3CCN(c4cccc(C(F)(F)F)c4)CC3)c21 | 3% | 7% | u | x | -4% | 8.2µM*
COC(=O)c1ccc(CNC(=O)COC(=O)c2ccccc2-c2ccccc2)cc1 | 0% | -5% | u | -24 | -23% | u
O=C(NCC1CC1)c1cc2c(c(-c3cccc(-c4ccccc4F)c3)n1)[C@@H](CCO)N(C(=O)CC1CC1)C2 | x | x | 21µM* | -59* | x | u
CN(C)N(Cc1ccccc1)C(=O)C(O)(c1ccccc1)c1ccccc1 | x | 14% | u | -6 | 1% | 26µM*
CCOc1ccc(NC(=O)CCn2c(-c3ccc(F)cc3)cc(C(C)=O)c2C)cc1 | 3% | -25% | 21µM* | x | -18% | 23µM*
Cc1ccc(NCc2ccc(O)c3ncccc23)cc1 | 0% | -2% | u | -3 | -11% | u
CC(=O)c1cccc(NC(=O)c2cccc3c(-c4cnn(C)c4)coc23)c1 | x | -23% | 13µM* | -81* | -36% | 21µM*
Cc1nc2ccccn2c1C(=O)N/N=C/c1ccccc1 | x | -3% | 16% | 1 | -28% | 8%
O=C(Nc1cccc(OC(F)(F)F)c1)c1cccc2c(-c3cccnc3)coc12 | x | u | 23µM* | -28 | -35% | 21µM*
Cc1nc2ccccc2c(=O)n1-c1ccc(NS(=O)(=O)c2cc(F)ccc2F)cc1 | 1% | 20% | 25% | 11 | -14% | -1%
Cc1ccc(S(=O)(=O)N2CCN(C(C)C(=O)NCC(C)c3ccccc3)CC2)cc1 (stereo not drawn) | 0% | u | u | -9 | 0% | 23µM*
CNc1c(Br)cc(/C=C2\C=Cc3ccccc32)cc1Br | x | u | -9% | x | -57% | u
Cc1nc(C#N)nc(Oc2ccccc2)c1Cl | x | x | -13% | x | x | -24%
COc1cccc(OCCSc2nc3ccccc3n2CC(=O)N2CCCCC2)c1 | 14% | -9% | u | x | -19% | u
CCCCOC(=O)C1C2CCC(O2)C1C(=O)OCC (stereo not drawn) | x | u | 8% | 24 | -8% | 3%
COc1ccc(C(=O)N=C2SC3CS(=O)(=O)CC3N2c2ccc(N(C)C)cc2)cc1OC (stereo not drawn) | -3% | 13% | -21% | -28 | 6% | -14%
CN(C)Cc1ccccc1-c1nc(N(C)C)c2ccccc2n1 | x | x | 12µM* | x | x | u
COc1ccc(C2C(=O)N(C3CCC(C)CC3)CC(=O)N2Cc2ccccc2Cl)cc1OC (stereo not drawn) | 5% | -11% | u | x | -41% | u
COc1ccc(N2CCN(Cc3cc4c(cc3O)CCC4)CC2)cc1 | 11% | -21% | 26µM* | 4 | -22% | 21µM*
CC(C)(C)OC(=O)NCCCC[C@H](NC(=O)c1[nH]cnc1C(=O)Nc1ccc(Cl)cc1)C(=O)OC(C)(C)C | 9% | 14µM* | u | -58* | -35% | 16µM*
O=C(NCc1ccccn1)c1ccc([N+](=O)[O-])cc1 | 4% | -8% | -1% | -7 | -15% | -26%
SMILES | TDP1 inh | TGFb SMAD3 inh | TDP1 cell CPT | IL-1B inflam inh | HepG2 tox | DT40 TDP1 no CPT
CC(C)n1c(O)c(N=NC(=O)Cn2ccc(C(F)(F)F)n2)c2ccccc21 | -1% | u | u | 0 | -10% | 8.2µM*
Cc1ccc(/C=C/c2nc3ccccc3n2S(=O)(=O)c2ccc(Br)cc2)cc1 | -1% | 0% | u | x | -21% | 21µM*
O=C(c1cccc(Cl)c1)N1CCN(c2ncccn2)CC1 | x | 5% | 3% | -23 | 3% | 17%
CC1CC(C)CN(S(=O)(=O)c2ccc(NC(=O)c3ccc(=O)[nH]c3)cc2)C1 (stereo not drawn) | -4% | u | 3.3µM* | 10 | -38% | 2.9µM*
COc1ccccc1Cc1c(-c2ccco2)nc2c3ccccc3ccn12 | x | x | 23µM* | -2 | x | 16µM*
CCCCNC(=S)NNC(=O)c1csc2ccccc12 | 7% | -24% | u | -28 | -11% | 26µM*
O=C(Nc1ccc(Cl)cc1)NC1(C(=O)NCCCN2CCOCC2)CCCCC1 | 10% | -9% | 0% | 13 | 10% | -30%
C#CCOCCOCCOCCNc1nc(N2CCN(C(=O)CCCCCCCCCCNC(=O)Cn3cc(CCCCCN)nn3)CC2)nc(N2CCN(C(=O)CCCCCCCCCCNC(=O)[C@@H](CCSC)n3cc(CCO)nn3)CC2)n1 | 12% | u | u | -60* | -26% | u
Cc1c(C(=O)OCCOc2ccccc2)[nH]c2c1C(=O)CC(c1ccccc1Cl)C2 (stereo not drawn) | -4%[12.3 µM] | u | 1.5µM* | x | 0% | 1.5µM*
COc1ccc(Nc2ncnc3onc(-c4ccc(Cl)cc4)c23)cc1Cl | -1% | -22% | 18µM* | x | -3% | 16µM*
O=C(c1ccccc1F)N1c2ncnn2C2(CCCCC2)[C@@H]2CCCC[C@@H]21 | 5% | -4% | u | x | -12% | u
CCCCNc1c(-c2cccc(-c3cc(C(C)=O)cs3)c2)nc2ccc(C)cn12 | 8% | u | 16µM* | -103* | 18µM* | 13µM*
CCOc1ccc(NC(=O)CN2C(=O)C(c3ccccc3)=NC23CCCCCC3)cc1 | 0% | x | u | x | -20% | u
Cn1nc(-c2ccccc2F)c2cc(C(=O)NCCc3ccc(Cl)cc3)sc21 | -2% | -27% | u | x | -27% | 16µM*
CC(=O)Nc1cccc(Nc2cc(C)nn2C)c1 | x | -9% | -4% | 14 | -21% | 12%
CCN(CC)Cc1nc2c(c(=O)[nH]1)C1(CCCCC1)Cc1ccccc1-2 | 4% | -26% | 21µM* | -16 | -3% | 18µM*
